This is a sample that favours compounds with a hit; in the whole collection about 19% have one here.
VP16 counter: inhibits Gal4-VP16 luciferase reporter, ROR gamma counter-screen | Potency, µM (top dose mostly 53.6 µM), inactives show at the highest dose activity, negative = inhibition, actives largely listed as inhibitors | hit rate 3.5% among 310,000 | AID 2546 | Drosophila S2 Gal4-VP16 UAS-luciferase, luminescence, 20 h;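 note: Gal4-VP16 expression switched on by copper sulfate through the metallothionein promoter; nearly all actives have a fitted effect of over 50% in size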
DT40 TDP1 CPT: growth inhibition of DT40 Tdp1-/-;hTDP1 cells with camptothecin (screen for TDP1 inhibitors). chicken DT40 Tdp1-/-;hTDP1 cells + 20 nM CPT, ATP luminescence, 48 h. Potency, µM (doses to about 46.2 µM), inactives show at the top dose activity change, negative = growth inhibition, hits mostly inhibitors. hit rate 12% among 420,000. AID 686979; note: nearly all actives have a fitted effect of over 55% in size
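Cell growth measured by CellTiter-Glo luminescence after a minimum 48 h, 37 C compound exposure with 20 nM CPT in Tdp1-knockout DT40 cells stably expressing hTDP1, seeded 400/well; qHTS titration format.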
TDP1 inh: blocks human tyrosyl-DNA phosphodiesterase 1; recombinant TDP1, AlphaScreen DNA substrate cleavage; Potency, µM (series often up to 130 µM), inactives show at the top dose activity change, negative = inhibition, actives largely listed as inhibitors; hit rate 0.28% among 350,000; AID 485290; note: nearly all actives have a fitted effect of over 40% in size
Target sequence (Q9NUW8 whole entry, looked up): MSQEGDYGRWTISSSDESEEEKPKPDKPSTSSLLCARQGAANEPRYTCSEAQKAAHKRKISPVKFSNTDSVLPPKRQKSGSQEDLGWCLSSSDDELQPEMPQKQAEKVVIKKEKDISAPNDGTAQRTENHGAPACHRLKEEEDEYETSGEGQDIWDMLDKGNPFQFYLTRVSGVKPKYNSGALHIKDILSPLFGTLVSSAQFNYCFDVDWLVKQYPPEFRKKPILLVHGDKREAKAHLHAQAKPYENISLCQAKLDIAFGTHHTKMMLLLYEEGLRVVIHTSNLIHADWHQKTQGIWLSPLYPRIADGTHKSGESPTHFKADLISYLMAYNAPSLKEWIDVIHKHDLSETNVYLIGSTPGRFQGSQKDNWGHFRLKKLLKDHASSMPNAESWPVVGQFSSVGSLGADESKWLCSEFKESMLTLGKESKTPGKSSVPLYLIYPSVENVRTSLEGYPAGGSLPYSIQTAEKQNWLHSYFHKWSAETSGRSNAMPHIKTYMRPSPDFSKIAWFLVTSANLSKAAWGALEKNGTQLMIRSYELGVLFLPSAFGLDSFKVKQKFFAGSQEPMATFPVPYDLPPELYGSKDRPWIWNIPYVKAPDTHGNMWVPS
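Tdp1 1 nM final; 15 min RT w/ cpd; substrate 15 nM, 5 min; beads 10 ug/ml, 10 min; AlphaScreen read. Neg ctrl: no enzyme.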
RORgamma inh: ROR gamma (mouse) transcription inhibition; P51450; Drosophila S2 Gal4-RORgamma UAS-luciferase reporter, 20 h; Potency, µM (titrated, usually from 53.6 µM), for the others: top-dose activity change, negative = inhibition, hits mostly inhibitors; hit rate 5.4% among 310,000; AID 2551; note: nearly all actives have a fitted effect of over 60% in size
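Luminescence from a UAS-regulated Photinus luciferase reporter in stably transfected Drosophila Schneider cells is measured; decreased signal marks ROR gamma inhibition. Fusion expression is induced by 700 uM copper sulfate for 20 hr.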
DT40 TDP1 no CPT: qHTS for Inhibitors of human tyrosyl-DNA phosphodiesterase 1 (TDP1): qHTS in cells in absence of CPT; DT40 Tdp1-/- hTDP1 cells, no CPT, ATP luminescence, 48 h; Potency, µM (doses to about 46.2 µM), without a hit: top-dose activity change, negative = growth inhibition, actives largely listed as inhibitors; hit rate 15% among 420,000; AID 686978, 2013; note: nearly all actives have a fitted effect of over 55% in size
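Compound effects on proliferation are scored in DT40 Tdp1-/-;hTDP1 cells in the absence of CPT. ATP levels (CellTiter-Glo luminescence) are recorded after a ≥48 hr, 37 °C incubation.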
* = called active by the depositor; ? = inconclusive; . = no result given; [ ] = remark or other dose. Calls come from the whole dose curve; as a rule, active = well fitted curve in the direction sought with a large enough effect; inconclusive = small, poorly fitted or top-dose-only effect, or another doubt; inactive = no such curve, though single readings can be large; an effect the other way counts as inactive or inconclusive. % is set by controls: 0 for no effect and ±100 for the full control effect; potency is the fitted concentration of half-maximal effect.

SMILES | VP16 counter | DT40 TDP1 CPT | TDP1 inh | RORgamma inh | DT40 TDP1 no CPT
Oc1ccc(-c2ccccc2)cc1CN1CCCCCC1 | 5% | ? | . | 3% | 18µM*
CN(C)c1ccc(/C=N/NC(N)=S)cc1[N+](=O)[O-] | ? | -29% | 1% | 18µM* | ?
Cc1ccc(/C(N)=N/OC(=O)c2ccco2)cc1 | ? | ? | 2%[56.1 µM] | ? | -19%
Cc1ccc(OCCNC(=O)CCC(=O)N2CCOCC2)cc1 | . | -1% | -4% | . | -25%
O=C(/C=C/c1ccc([N+](=O)[O-])cc1)c1cccs1 | 4% | ? | -5% | 1% | ?
CCCC(c1nnnn1Cc1ccc(OC)cc1)N1CCN(c2ccccc2)CC1 (configuration not stated) | 8% | ? | 7% | 19% | 23µM*
Cc1c(Cl)cccc1-n1ncc(C(=O)NCCN2CCN(C)CC2)c1C1CCN(C(=O)OC(C)(C)C)CC1 | . | ? | -2% | . | 26µM*
CCc1ccc(CCC(=O)Nc2nccs2)o1 | 4% | 1% | 10% | -26% | -5%
Cc1ccc(S(=O)(=O)N2C[C@H]3N(C(=O)OC(C)C)N(C(=O)OC(C)C)C[C@H](OC(=O)NC4CCCC4)[C@@]3(O)C2)cc1 | . | ? | . | . | 21µM*
Cc1ccc(Cn2ncc3c(NN)ncnc32)cc1 | ? | ? | . | 13µM* | ?
CN(C)c1nccc(N(Cc2ccccc2)Cc2ccccc2)c1C#N | -9% | 18µM* | -2% | -3% | 29µM*
O=C(NC1CCCCC1)C(c1ccc(O)cc1)N(CC1CCCO1)C(=O)C1COc2ccccc2O1 (configuration not stated) | 0% | ? | 3% | 21% | ?
O=C(CN1C(=O)S/C(=C\c2ccc(F)cc2)C1=O)NC1C=CS(=O)(=O)C1 (configuration not stated) | 3% | -21% | -1% | -1% | 4%
CCOc1cc(/C=N/O)ccc1OCc1ccc(F)cc1 | -21% | ? | 1% | 8% | ?
Cc1ccc(-c2csc(NC(=O)C[n+]3cc(-c4ccc(C)cc4)n4c3CCC4)n2)cc1 | -4% | 5.8µM* | 3% | ? | 9.2µM*
Cc1cccc(NC(=O)CCc2c(C)nc3c(c(C)nn3C(C)(C)C)c2C)c1C | . | ? | 5% | . | ?
O=c1[nH]cnc2c1ncn2-c1ccc(Cl)cc1 | . | 5% | . | . | 25%
O=C(CNC(=O)c1ccco1)NCC(=O)OCc1ccc(F)cc1 | -3% | 3% | . | -2% | -11%
CCn1c(=O)cc(OCC(=O)N2CCCC2)c2ccccc21 | 9% | ? | 5% | -1% | -21%
COc1cc(F)ccc1-c1cc(C(=O)NCc2cccs2)[nH]n1 | . | -2% | . | . | -11%
COc1ccc(C(=O)NN/C=C/C(=O)c2ccc(Br)cc2)cc1 | . | 23µM* | . | . | ?
C=CCOC(=O)c1sc(NC(=O)c2ccc(OC)cc2)nc1C | -13% | 12% | -7% | 6.3µM* | 6%
CN(C)c1ncc2nc(-c3ccccc3)c(=O)n(CCc3ccccc3)c2n1 | 5% | -6% | . | -6% | 2%
COc1ccc(Cl)cc1NC(=O)C1CCN(S(=O)(=O)c2ccc(F)cc2)CC1 | . | ? | . | . | 18µM*
Cc1nn(Cc2ccc(Cl)c(Cl)c2)c(C)c1NC(=O)c1cc(-c2ccc3c(c2)OCO3)on1 | -11% | 18µM* | 1% | 1% | 21µM*

High-throughput results: PubChem BioAssay, National Center for Advancing Translational Sciences (NCATS)
